# Results: paper PMC8384837, “Expanding the binding specificity for RNA recognition by a PUF domain”
# Assays:
# Experiment in all cases: yeast three-hybrid, YBZ-1, SC-Leu-His + 0.5 mM 3-AT, 4 days
# Conditions in all cases: tags: N-Gal4 AD-HA kept; label: inside an RPR1-promoter hybrid RNA with tandem MS2 sites; ssRNA
# [1] = biological target: PUM1 PUF domain R1-RRN (Homo sapiens, UniProt Q14671 828-1176, S863R;Q867N)
# Summary of the method: (§1)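 Repeat regions from input (SC-Leu) and selection (SC-Leu-His + 0.5 mM 3-AT) plates were PCR-amplified and Illumina-sequenced after four days of growth. The cells were strain YBZ-1 with a LexA–MS2 coat fusion and a HIS3 reporter, co-expressing Pumilio-1 PUF domain libraries and matching RNA elements from a centromeric plasmid. The interaction score is the log change in variant frequency from input to selection, taken in log2 with a pseudocount of 1 for absent variants.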
# [2] = biological target: PUM1 PUF domain R1-YVK (Homo sapiens, UniProt Q14671 828-1176, S863Y;R864V;Q867K)
# Summary of the method: as §1
# [3] = biological target: PUM1 PUF domain R8-KHC (Homo sapiens, UniProt Q14671 828-1176, N1122K;Y1123H;Q1126C)
# Summary of the method: as §1
# [4] = biological target: PUM1 PUF domain R3-RCW (Homo sapiens, UniProt Q14671 828-1176, C935R;R936C;Q939W)
# Summary of the method: as §1
# [5] = biological target: PUM1 PUF domain R3-IYD (Homo sapiens, UniProt Q14671 828-1176, C935I;R936Y;Q939D)
# Summary of the method: as §1
# [6] = biological target: PUM1 PUF domain R5-KRV (Homo sapiens, UniProt Q14671 828-1176, C1007K;Q1011V)
# Summary of the method: as §1
# [7] = biological target: PUM1 PUF domain R7-RGG (Homo sapiens, UniProt Q14671 828-1176, S1079R;N1080G;E1083G)
# Summary of the method: as §1
# [8] = biological target: T1, PUM1 PUF domain R6-TFA (Homo sapiens, UniProt Q14671 828-1176, N1043T;Y1044F;Q1047A)
# T1 sequence: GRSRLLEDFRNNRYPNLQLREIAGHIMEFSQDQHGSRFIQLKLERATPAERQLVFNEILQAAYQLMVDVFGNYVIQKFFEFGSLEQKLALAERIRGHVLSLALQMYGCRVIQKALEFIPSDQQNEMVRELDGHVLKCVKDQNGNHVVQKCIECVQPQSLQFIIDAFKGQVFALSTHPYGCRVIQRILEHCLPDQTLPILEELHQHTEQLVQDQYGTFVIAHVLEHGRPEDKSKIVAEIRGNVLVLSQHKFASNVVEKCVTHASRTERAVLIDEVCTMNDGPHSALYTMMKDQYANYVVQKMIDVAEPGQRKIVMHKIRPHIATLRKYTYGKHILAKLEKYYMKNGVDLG
# Summary of the method: as §1
# [9] = biological target: PUM1 PUF domain R4-RHL (Homo sapiens, UniProt Q14671 828-1176, N971R;Q975L)
# Summary of the method: as §1
sequence,measurement,setting,value
GGCUAGAACUAGUGGAUCCCCCGGCGCCCGGCGGCUCGAGCCCGGGUAAGUGUAAAUGGUCUGCAUGCCGCCGGGCGCCAUGCCUGCAGGUCGACUCUAGAAAACAUG,binding signal,[1],2.89 log2 enrichment (interaction score)
GGCUAGAACUAGUGGAUCCCCCGGCGCCCGGCGGCUCGAGCCCGGGUAAGUGUAAAUCGUCUGCAUGCCGCCGGGCGCCAUGCCUGCAGGUCGACUCUAGAAAACAUG,binding signal,[1],5.26 log2 enrichment (interaction score)
same,binding signal,[2],1.62 log2 enrichment (interaction score)
GGCUAGAACUAGUGGAUCCCCCGGCGCCCGGCGGCUCGAGCCCGGGUAAGCGUAAAUAGUCUGCAUGCCGCCGGGCGCCAUGCCUGCAGGUCGACUCUAGAAAACAUG,binding signal,[3],5.19 log2 enrichment (interaction score)
GGCUAGAACUAGUGGAUCCCCCGGCGCCCGGCGGCUCGAGCCCGGGUAAGUGUAAGUAGUCUGCAUGCCGCCGGGCGCCAUGCCUGCAGGUCGACUCUAGAAAACAUG,binding signal,[4],3 log2 enrichment (interaction score)
GGCUAGAACUAGUGGAUCCCCCGGCGCCCGGCGGCUCGAGCCCGGGUAAGUGUAAUUAGUCUGCAUGCCGCCGGGCGCCAUGCCUGCAGGUCGACUCUAGAAAACAUG,binding signal,[4],3.79 log2 enrichment (interaction score)
same,binding signal,[5],2.12 log2 enrichment (interaction score)
GGCUAGAACUAGUGGAUCCCCCGGCGCCCGGCGGCUCGAGCCCGGGUAAGUGUCAAUAGUCUGCAUGCCGCCGGGCGCCAUGCCUGCAGGUCGACUCUAGAAAACAUG,binding signal,[6],4.1 log2 enrichment (interaction score)
GGCUAGAACUAGUGGAUCCCCCGGCGCCCGGCGGCUCGAGCCCGGGUAAGUGUAAAUUGUCUGCAUGCCGCCGGGCGCCAUGCCUGCAGGUCGACUCUAGAAAACAUG,binding signal,[2],2.55 log2 enrichment (interaction score)
GGCUAGAACUAGUGGAUCCCCCGGCGCCCGGCGGCUCGAGCCCGGGUAAGUCUAAAUAGUCUGCAUGCCGCCGGGCGCCAUGCCUGCAGGUCGACUCUAGAAAACAUG,binding signal,[7],1.37 log2 enrichment (interaction score)
GGCUAGAACUAGUGGAUCCCCCGGCGCCCGGCGGCUCGAGCCCGGGUAAGUUUAAAUAGUCUGCAUGCCGCCGGGCGCCAUGCCUGCAGGUCGACUCUAGAAAACAUG,binding signal,[7],3.65 log2 enrichment (interaction score)
GGCUAGAACUAGUGGAUCCCCCGGCGCCCGGCGGCUCGAGCCCGGGUAAGUGUAAAUAGUCUGCAUGCCGCCGGGCGCCAUGCCUGCAGGUCGACUCUAGAAAACAUG,binding signal,[8],3.93 log2 enrichment (interaction score)
same,binding signal,[9],3.62 log2 enrichment (interaction score)
same,binding signal,[5],3.08 log2 enrichment (interaction score)
